These results are taken from PubChem BioAssay AID588727 (Southern Research Specialized Biocontainment Screening …, 2011).

This assay is described as follows: inhibitors of VEEV TC-83 cytopathic effect, confirmation, Vero cells (AID 588727). The settings on record: VEEV TC-83 cytopathic effect inhibition, at 20 µM. For orientation: Cytopathic effects are the visible damage that an infection or toxin causes in cultured cells.
Where [1] appears, read: stronger effect = higher value unless noted.
Where [2] appears, read: measured here: 10K pilot screen inhibition, stronger effect = higher value.

A word on the inhibition: it is the drop in the measured response relative to a control, in per cent.

Out of some 350,000 compounds screened, about 450 (0.13%) were called active. The rule behind the calls is not given here. Not all results are given here. Measured potencies and affinities stand elsewhere.

As to `CN(CC(=O)Nc1ccc(F)cc1)C(=O)COC(=O)/C=C/c1ccccc1[N+](=O)[O-]`, the inhibition under setting [1] was 5.33% (inactive).

For `COc1ccc(/C=N/Nc2nonc2N)cc1`, the inhibition under setting [1] is 0.29% (inactive).

`COc1ccc(C2c3c(ncn(CCN4CCOCC4)c3=N)Oc3ccc4ccccc4c32)cc1OC` (stereo not given): the inhibition under setting [1] is 1.27% (inactive).

For the molecule `COc1ccc(C2c3c(ncn(CCCO)c3=N)Oc3ccc4ccccc4c32)cc1OC` (stereo not given), the inhibition under setting [1] is 4.99% (inactive).

As for `Cc1ccc2sc(NNC(=O)C3=COCCO3)nc2c1C`, under setting [1], the inhibition was 2.26% (inactive).

For the molecule `CN(C)/C=C/C(=O)c1ccccc1OCc1cnc(Cl)s1`, the inhibition entry under setting [1] was “inactive”.

Consider `CC(C)(C)OC(=O)N1CCN(C(=O)c2[nH]cnc2C(=O)N[C@@H](Cc2ccccc2)C(=O)OCc2ccccc2)CC1`, for which, under setting [1], the inhibition is 2.09% (inactive).

On to `CC(C)(C)OC(=O)[C@H](Cc1ccccc1)NC(=O)c1nc[nH]c1C(=O)N1CCN(c2ccccc2)CC1`, for which the inhibition under setting [1] was 5.56% (inactive).

For `O=C(CSc1ncn[nH]1)N/N=C/c1ccc(Br)cc1`, the inhibition under setting [1] is 0.58% (inactive).

As to `Cc1ccccc1NC(=O)COC(=O)C1C2CC3OC(=O)C1C3C2` (stereo not given), the inhibition under setting [1] is 0.18% (inactive).

For the molecule `Cc1nc2c(c(=O)n1CCC1=CCCCC1)c1nc3ccccc3nc1n2/N=C/c1ccccc1`, under setting [1], the inhibition result was “inactive”.

As to `Cc1onc(-c2ccccc2)c1-c1nnc(CN2CCN(S(=O)(=O)c3ccccc3F)CC2)o1`, the inhibition under setting [1] is 7.39% (inactive).

`Cc1ccc(C(=O)NCC(=O)Nc2ncccc2C)s1`: the inhibition result under setting [1] is “inactive”.

Take `COc1ccc(C(=O)NC(=O)Nc2ncccc2C)cc1`: under setting [1], the inhibition was 3.84% (inactive).

In the case of `CCCCc1nc2sc3c(c2c(=O)n1NC(=O)c1ccco1)CC(C)(C)OC3`, under setting [1], the inhibition was 0.57% (inactive).

For the molecule `OCCNC(=S)NCc1ccccc1`, the inhibition under setting [1] was 0.77% (inactive).

With `O=C(NCC(=O)N(c1cccc(F)c1)C(C(=O)NC1CCCC1)c1cccnc1)c1cccs1` (stereo not given), under setting [1], the inhibition entry is “inactive”.

For `Cc1sc2nc(CN(C(=O)c3cccs3)C3CCCC3)[nH]c(=O)c2c1C`, under setting [1], the inhibition was 5.66% (inactive).

As for `O=C(C1CCCCC1)N(Cc1nc2sc3c(c2c(=O)[nH]1)CCCC3)Cc1cccs1`, under setting [1], the inhibition is 2.95% (inactive).

For `S=c1[nH]nc(-c2cccc(Cl)c2)n1/N=C/c1ccc(-c2ccccc2Br)o1`, the inhibition under setting [1] was 23.7% (inactive).

Regarding `Clc1ccccc1-c1ccc(/C=N/n2cnnc2)o1`, under setting [1], the inhibition is 1.39% (inactive).

As to `Cc1nnc(C)n1/N=C/c1ccc(-c2ccccc2Cl)o1`, the inhibition result under setting [1] is “inactive”.

Take `Cc1ccc(-c2ccc(/C=N\n3cnnc3)o2)c(Br)c1`: the inhibition under setting [1] is 1.33% (inactive).

On to `S=c1[nH]nc(-c2ccccn2)n1/N=C/c1ccc(-c2ccccc2Cl)o1`, for which the inhibition under setting [1] is 24.7% (inactive).

For `Cc1n[nH]c(=S)n1/N=C/c1ccc(-c2ccccc2[N+](=O)[O-])o1`, under setting [1], the inhibition was 2.62% (inactive).

In the case of `COc1ccc(CNC(=O)CNC(C)c2ccc(F)cc2)cc1` (stereo not given), the inhibition entry under setting [1] was “inactive”.

`O=C(Cn1nc(Cc2cccnc2)c2ccccc2c1=O)NCc1ccc(F)cc1`: under setting [1], the inhibition is 0% [measured here: 10K pilot screen inhibition, stronger effect = higher value] and the molecule was called inactive.

Turning to `Cc1ccc(NC(=O)CSc2ncn[nH]2)cc1S(=O)(=O)N1CCOCC1`, the inhibition under setting [1] is 0.49% (inactive).

For the molecule `O=C(CNS(=O)(=O)c1ccccc1)OCc1cccc([N+](=O)[O-])c1`, the inhibition under setting [1] was 6.33% (inactive).

For `CN1CCN(c2nc3c(c(=O)[nH]c(=O)n3C)n2CCOc2ccccc2)CC1`, the inhibition under setting [1] is 1.82% (inactive).

For `COC(=O)C(NC(=O)CCC(=O)N[C@@H](C(=O)OC)c1ccccc1)c1ccccc1` (stereo not given in full), under setting [1], the inhibition is 0.43% (inactive).

With `O=C(Nc1ccccc1Cl)OC1CCCCC1`, under setting [1], the inhibition was 0.52% (inactive).

Consider `Cc1c(C(=O)N(C)Cc2ccc(OC(F)F)cc2)oc2ccccc12`, for which the inhibition result under setting [1] is “inactive”.

Regarding `Cn1c(=O)c2c(nc(N/N=C/c3c(O)n(C4CCCCC4)c(=S)[nH]c3=O)n2C)n(C)c1=O`, the inhibition under setting [1] was 0.22% (inactive).

For `C/C(=N\NC(=O)c1ccncc1)c1c(O)n(Cc2ccccc2)c(=O)[nH]c1=O`, the inhibition under setting [1] was 2.16% (inactive).

In the case of `CNc1ccc(Br)cc(C(=O)/C=C/c2ccc(OC)cc2OC)c1=O`, the inhibition runs as follows: (stronger effect = higher value) 1.14% (inactive); under setting [2], 6.96%.

For the molecule `CNc1ccc(Br)cc(C(=O)/C=C/c2cccc(OC)c2OC)c1=O`, under setting [1], the inhibition is 13.1% (inactive).

With `CNc1ccc(Br)cc(C(=O)/C=C/c2ccc(OC)cc2)c1=O`, the inhibition under setting [1] is 7.55% (inactive).

Consider `CNc1ccc(Br)cc(C(=O)/C=C/c2ccc3c(c2)OCO3)c1=O`, for which the inhibition is 7.74% (inactive) (stronger effect = higher value) and 6.21% under setting [2].

For `CNc1nc(C)c(C#N)c(-c2ccccc2)c1C(C)=O`, under setting [1], the inhibition was 0.76% (inactive).

For the molecule `CC[C@]12c3[nH]c4ccccc4c3CCN1C(=O)C(CC(=O)NCCC1=CCCCC1)C[C@@H]2C(=O)N1CCN(C(=O)c2ccco2)CC1` (stereo not given in full), under setting [1], the inhibition entry is “inactive”.

On to `CC(C)c1c(C(=O)N/N=C/c2ccc(OCc3ccccc3)cc2)nnn1-c1nonc1N`, for which the inhibition under setting [1] is 2.29% (inactive).

Take `FC(F)(F)c1cccc(Cc2noc(CN(Cc3ccccn3)CC3CCCO3)n2)c1` (stereo not given): the inhibition under setting [1] was 6.18% (inactive).

On to `CCc1ccccc1NC(=O)C1=CN2CCS(=O)(=O)N=C2C=C1`, for which the inhibition under setting [1] is 4.92% (inactive).

Take `COC(=O)c1ccc(CSc2ccccc2NC(=S)Nc2cccc(SC)c2)o1`: under setting [1], the inhibition was 5.66% (inactive).

For the molecule `COC(=O)[C@@H](Cc1ccccc1)NC(=O)CC[C@H]1O[C@@H](n2cc(C)c(=O)[nH]c2=O)C[C@@H]1O`, the inhibition entry under setting [1] was “inactive”.

For the molecule `Cc1sc2nc(SCC(=O)c3cccs3)n(Cc3ccco3)c(=O)c2c1C`, under setting [1], the inhibition was 0.85% (inactive).

On to `C=CCn1c(SCC(=O)c2cccs2)nc2sc(C)cc2c1=O`, for which the inhibition under setting [1] was 5.28% (inactive).

As to `CCOCCCNC(=O)c1cn(C)c(=O)c2cc(OC)c(OC)cc12`, the inhibition under setting [1] is 2.15% (inactive).

Consider `c1ccc(C(c2c[nH]c3ccccc23)c2c[nH]c3ccccc23)nc1`, for which, under setting [1], the inhibition is 6.07% (inactive).

As for `COC(=O)c1sccc1NC(=O)c1c(-c2ccccc2)noc1C`, under setting [1], the inhibition is 0.71% (inactive).

Consider `COC(=O)c1c(-c2ccccc2)noc1C`, for which the inhibition result under setting [1] is “inactive”.

Turning to `CCOC(=O)c1c(-c2ccc(F)cc2)csc1NC(=O)c1c(-c2ccccc2)noc1C`, the inhibition under setting [1] is 9.91% (inactive).

With `CCOCc1nnc(NC(=O)c2c(-c3ccccc3)noc2C)s1`, the inhibition under setting [1] was 2.18% (inactive).

`CCC(CC)c1nnc(NC(=O)c2c(-c3ccccc3)noc2C)s1`: the inhibition result under setting [1] was “inactive”.

On to `CCOC(=O)c1c(-c2cccc(C)c2)csc1NC(=O)C1CC=CCC1C(=O)O` (stereo not given), for which the inhibition under setting [1] was 1.95% (inactive).

As to `Cn1c(=O)c2c(nc(OCc3cccnc3)n2Cc2c(F)cccc2Cl)n(C)c1=O`, under setting [1], the inhibition entry is “inactive”.
